Our source for the inhibition values is ChEMBL document CHEMBL1961873, “Compounds: GSK PKIS; Assays: Nanosyn kinase panel” (2012).

The target of test [1] is Protein kinase C gamma type (Homo sapiens) (UniProt P05129). Conditions: at 1 µM.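 Also: each value is an averaged percent inhibition of the enzyme.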
For test [2], the target named is T1, Protein kinase C iota type (Homo sapiens) (UniProt P41743).
T1 sequence (whole entry): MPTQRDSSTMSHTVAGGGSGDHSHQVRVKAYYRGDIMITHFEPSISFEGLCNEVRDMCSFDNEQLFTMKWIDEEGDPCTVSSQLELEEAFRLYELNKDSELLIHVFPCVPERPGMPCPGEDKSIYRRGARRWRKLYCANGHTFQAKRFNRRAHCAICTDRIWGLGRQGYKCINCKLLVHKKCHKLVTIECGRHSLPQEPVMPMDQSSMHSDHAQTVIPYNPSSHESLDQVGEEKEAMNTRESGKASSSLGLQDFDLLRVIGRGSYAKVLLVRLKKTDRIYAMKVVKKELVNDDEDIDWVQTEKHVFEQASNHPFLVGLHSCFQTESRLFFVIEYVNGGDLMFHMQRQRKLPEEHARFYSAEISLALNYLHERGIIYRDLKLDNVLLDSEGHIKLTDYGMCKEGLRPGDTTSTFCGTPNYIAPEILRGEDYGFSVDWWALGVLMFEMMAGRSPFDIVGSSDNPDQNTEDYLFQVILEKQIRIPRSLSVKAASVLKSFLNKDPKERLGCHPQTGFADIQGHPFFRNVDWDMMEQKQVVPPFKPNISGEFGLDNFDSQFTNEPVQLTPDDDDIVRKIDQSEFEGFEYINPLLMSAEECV
Conditions: at 0.1 µM.

In test [3] the target is T1, Protein kinase C iota type (Homo sapiens). Conditions: at 1 µM.
In test [4] the target is Protein kinase C theta type (Homo sapiens) (UniProt Q04759). As to conditions: at 0.1 µM.
The target is the same in test [5]. As to conditions: at 1 µM.
Test [6] deals with Protein kinase C beta type (Homo sapiens) (UniProt P05771). As to conditions: at 0.1 µM.
Test [7] shares this target. Conditions: at 1 µM.
Test [8] deals with T2, Serine/threonine-protein kinase D1 (Homo sapiens) (UniProt Q15139).
T2 sequence (whole entry): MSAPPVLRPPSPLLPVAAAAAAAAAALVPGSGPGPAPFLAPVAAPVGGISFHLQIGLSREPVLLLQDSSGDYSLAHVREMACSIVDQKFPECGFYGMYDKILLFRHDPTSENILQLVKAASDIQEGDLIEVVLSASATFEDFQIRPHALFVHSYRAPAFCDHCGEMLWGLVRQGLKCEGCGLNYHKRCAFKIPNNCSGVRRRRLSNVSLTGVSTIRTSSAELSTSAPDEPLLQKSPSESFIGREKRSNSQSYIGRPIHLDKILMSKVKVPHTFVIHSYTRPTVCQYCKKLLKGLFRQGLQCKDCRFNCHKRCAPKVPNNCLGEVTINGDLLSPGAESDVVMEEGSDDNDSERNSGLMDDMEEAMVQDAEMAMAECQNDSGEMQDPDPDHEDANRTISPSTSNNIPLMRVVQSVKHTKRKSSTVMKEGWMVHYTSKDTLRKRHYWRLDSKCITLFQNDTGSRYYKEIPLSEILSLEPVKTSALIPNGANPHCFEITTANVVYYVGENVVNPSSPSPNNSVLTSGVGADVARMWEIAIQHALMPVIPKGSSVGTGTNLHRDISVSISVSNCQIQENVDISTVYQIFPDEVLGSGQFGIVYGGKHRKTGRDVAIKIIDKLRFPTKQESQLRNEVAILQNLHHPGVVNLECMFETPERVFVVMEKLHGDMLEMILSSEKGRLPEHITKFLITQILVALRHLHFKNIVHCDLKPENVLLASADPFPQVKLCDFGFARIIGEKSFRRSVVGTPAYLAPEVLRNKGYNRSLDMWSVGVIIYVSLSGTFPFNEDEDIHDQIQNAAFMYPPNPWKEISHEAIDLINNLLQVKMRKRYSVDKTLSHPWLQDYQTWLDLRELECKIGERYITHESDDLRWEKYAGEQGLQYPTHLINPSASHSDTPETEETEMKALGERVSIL
As to conditions: at 0.1 µM.

Test [9] deals with T2, Serine/threonine-protein kinase D1 (Homo sapiens). Conditions: at 1 µM.
The target in test [10] is T3, Serine/threonine-protein kinase D2 (Homo sapiens) (UniProt Q9BZL6).
T3 sequence (whole entry): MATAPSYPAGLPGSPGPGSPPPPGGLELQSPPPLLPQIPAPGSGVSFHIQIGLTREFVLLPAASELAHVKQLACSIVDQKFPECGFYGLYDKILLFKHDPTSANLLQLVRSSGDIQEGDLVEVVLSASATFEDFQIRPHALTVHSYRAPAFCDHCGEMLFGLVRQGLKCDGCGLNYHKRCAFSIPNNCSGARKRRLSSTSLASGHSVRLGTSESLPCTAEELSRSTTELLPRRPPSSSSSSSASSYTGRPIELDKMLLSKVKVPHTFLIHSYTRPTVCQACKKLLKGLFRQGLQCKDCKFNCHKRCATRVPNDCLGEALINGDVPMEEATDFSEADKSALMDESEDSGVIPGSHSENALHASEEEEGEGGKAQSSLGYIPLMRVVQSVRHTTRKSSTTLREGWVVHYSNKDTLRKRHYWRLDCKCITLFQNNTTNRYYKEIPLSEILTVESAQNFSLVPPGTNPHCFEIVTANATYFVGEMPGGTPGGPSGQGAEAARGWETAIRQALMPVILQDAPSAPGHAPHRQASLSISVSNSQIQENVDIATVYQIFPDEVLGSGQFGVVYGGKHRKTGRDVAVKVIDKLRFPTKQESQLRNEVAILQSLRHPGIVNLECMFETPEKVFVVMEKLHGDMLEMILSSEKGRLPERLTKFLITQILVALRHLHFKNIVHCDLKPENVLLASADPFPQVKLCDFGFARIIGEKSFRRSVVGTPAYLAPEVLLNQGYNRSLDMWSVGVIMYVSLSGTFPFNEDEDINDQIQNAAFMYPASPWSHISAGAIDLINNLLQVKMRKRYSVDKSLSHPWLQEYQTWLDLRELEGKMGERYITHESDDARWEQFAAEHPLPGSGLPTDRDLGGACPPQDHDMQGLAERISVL
As to conditions: at 0.1 µM.

In test [11] the target is T3, Serine/threonine-protein kinase D2 (Homo sapiens). As to conditions: at 1 µM.
For test [12], the target named is T4, Serine/threonine-protein kinase D3 (Homo sapiens) (UniProt O94806).
T4 sequence (whole entry): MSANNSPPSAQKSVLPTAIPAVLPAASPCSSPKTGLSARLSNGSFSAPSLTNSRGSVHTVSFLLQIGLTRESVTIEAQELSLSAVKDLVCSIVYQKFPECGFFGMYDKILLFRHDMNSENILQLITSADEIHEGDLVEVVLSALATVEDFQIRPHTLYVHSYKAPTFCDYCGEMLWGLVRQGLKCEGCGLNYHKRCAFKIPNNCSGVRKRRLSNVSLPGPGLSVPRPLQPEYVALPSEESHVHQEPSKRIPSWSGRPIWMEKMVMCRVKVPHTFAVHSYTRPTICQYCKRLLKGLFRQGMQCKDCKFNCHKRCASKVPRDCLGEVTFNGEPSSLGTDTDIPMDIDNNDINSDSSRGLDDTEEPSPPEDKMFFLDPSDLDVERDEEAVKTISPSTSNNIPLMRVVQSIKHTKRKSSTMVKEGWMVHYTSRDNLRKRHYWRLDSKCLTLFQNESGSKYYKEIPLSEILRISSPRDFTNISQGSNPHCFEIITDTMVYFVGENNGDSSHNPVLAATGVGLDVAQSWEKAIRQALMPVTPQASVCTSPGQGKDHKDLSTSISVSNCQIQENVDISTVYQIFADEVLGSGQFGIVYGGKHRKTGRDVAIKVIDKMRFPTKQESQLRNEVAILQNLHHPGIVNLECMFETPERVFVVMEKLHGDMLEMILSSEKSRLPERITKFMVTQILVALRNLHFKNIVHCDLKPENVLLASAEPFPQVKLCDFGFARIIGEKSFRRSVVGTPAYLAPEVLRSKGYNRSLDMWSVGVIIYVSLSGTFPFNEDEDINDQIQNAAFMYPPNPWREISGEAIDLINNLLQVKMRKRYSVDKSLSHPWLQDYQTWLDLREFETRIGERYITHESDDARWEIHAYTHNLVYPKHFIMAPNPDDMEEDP
As to conditions: at 0.1 µM.

The target of test [13] is T4, Serine/threonine-protein kinase D3 (Homo sapiens). As to conditions: at 1 µM.
Test [14] has as its target T5, cGMP-dependent protein kinase 1 (Homo sapiens) (UniProt Q13976).
T5 sequence (whole entry): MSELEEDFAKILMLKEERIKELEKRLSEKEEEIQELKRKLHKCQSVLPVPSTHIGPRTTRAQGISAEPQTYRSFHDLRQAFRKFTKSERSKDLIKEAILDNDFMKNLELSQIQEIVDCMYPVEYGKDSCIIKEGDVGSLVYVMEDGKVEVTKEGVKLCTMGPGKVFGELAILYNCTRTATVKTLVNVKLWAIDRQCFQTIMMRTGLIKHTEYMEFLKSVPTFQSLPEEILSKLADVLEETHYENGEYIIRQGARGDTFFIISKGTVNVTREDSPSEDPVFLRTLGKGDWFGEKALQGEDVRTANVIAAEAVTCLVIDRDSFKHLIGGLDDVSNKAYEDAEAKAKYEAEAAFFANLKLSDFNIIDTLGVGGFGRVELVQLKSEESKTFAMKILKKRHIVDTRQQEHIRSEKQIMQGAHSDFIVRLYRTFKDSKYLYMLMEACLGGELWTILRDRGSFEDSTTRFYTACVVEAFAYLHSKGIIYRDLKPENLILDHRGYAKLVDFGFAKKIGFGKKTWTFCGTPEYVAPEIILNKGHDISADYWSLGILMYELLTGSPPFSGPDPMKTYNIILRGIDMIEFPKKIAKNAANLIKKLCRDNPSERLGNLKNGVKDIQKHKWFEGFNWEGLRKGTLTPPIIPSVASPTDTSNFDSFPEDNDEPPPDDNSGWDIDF
As to conditions: at 0.1 µM.

Test [15] concerns the target T5, cGMP-dependent protein kinase 1 (Homo sapiens). As to conditions: at 1 µM.
For test [16], the target named is T6, cGMP-dependent protein kinase 2 (Homo sapiens) (UniProt Q13237).
T6 sequence (whole entry): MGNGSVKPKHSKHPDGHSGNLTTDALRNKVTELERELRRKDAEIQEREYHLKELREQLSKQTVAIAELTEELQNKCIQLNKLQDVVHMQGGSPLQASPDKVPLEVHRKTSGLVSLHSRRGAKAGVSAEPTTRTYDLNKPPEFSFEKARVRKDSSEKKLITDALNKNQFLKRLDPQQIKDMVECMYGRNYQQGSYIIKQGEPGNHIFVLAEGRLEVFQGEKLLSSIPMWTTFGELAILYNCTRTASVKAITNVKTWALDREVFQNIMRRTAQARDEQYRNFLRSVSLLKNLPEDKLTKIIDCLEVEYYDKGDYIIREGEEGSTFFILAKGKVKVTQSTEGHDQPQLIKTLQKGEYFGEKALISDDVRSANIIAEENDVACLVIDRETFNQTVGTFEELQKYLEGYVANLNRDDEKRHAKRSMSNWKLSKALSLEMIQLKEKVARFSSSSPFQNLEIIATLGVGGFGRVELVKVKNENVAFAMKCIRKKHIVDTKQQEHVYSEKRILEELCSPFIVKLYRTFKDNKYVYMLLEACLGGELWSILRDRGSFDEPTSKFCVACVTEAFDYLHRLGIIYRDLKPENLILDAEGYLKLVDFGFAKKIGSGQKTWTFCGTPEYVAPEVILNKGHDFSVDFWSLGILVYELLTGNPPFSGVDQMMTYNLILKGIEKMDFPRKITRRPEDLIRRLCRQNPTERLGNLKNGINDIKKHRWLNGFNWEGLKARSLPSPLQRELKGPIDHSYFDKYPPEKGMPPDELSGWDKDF
Conditions: at 0.1 µM.

The target of test [17] is T6, cGMP-dependent protein kinase 2 (Homo sapiens). As to conditions: at 1 µM.
For test [18], the target named is T7, cAMP-dependent protein kinase catalytic subunit PRKX (Homo sapiens) (UniProt P51817).
T7 sequence (whole entry): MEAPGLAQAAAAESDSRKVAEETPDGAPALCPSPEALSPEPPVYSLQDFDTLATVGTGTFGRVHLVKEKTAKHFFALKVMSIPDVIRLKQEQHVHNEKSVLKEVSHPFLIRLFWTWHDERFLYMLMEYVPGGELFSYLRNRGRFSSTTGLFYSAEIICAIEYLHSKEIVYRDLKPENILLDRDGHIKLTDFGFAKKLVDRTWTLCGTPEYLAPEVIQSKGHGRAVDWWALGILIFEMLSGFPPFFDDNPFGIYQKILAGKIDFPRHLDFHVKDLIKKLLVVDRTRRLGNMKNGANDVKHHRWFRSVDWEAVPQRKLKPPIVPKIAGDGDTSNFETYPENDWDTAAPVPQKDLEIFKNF
As to conditions: at 0.1 µM.

For test [19], the target named is T7, cAMP-dependent protein kinase catalytic subunit PRKX (Homo sapiens). Conditions: at 1 µM.
The target of test [20] is Rho-associated protein kinase 1 (Homo sapiens) (UniProt Q13464). Conditions: at 0.1 µM.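 Also: values are mean percent inhibition of ROCK1.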
Chain of Rho-associated protein kinase 1 (Homo sapiens) (Q13464 2-1354 limits assumed): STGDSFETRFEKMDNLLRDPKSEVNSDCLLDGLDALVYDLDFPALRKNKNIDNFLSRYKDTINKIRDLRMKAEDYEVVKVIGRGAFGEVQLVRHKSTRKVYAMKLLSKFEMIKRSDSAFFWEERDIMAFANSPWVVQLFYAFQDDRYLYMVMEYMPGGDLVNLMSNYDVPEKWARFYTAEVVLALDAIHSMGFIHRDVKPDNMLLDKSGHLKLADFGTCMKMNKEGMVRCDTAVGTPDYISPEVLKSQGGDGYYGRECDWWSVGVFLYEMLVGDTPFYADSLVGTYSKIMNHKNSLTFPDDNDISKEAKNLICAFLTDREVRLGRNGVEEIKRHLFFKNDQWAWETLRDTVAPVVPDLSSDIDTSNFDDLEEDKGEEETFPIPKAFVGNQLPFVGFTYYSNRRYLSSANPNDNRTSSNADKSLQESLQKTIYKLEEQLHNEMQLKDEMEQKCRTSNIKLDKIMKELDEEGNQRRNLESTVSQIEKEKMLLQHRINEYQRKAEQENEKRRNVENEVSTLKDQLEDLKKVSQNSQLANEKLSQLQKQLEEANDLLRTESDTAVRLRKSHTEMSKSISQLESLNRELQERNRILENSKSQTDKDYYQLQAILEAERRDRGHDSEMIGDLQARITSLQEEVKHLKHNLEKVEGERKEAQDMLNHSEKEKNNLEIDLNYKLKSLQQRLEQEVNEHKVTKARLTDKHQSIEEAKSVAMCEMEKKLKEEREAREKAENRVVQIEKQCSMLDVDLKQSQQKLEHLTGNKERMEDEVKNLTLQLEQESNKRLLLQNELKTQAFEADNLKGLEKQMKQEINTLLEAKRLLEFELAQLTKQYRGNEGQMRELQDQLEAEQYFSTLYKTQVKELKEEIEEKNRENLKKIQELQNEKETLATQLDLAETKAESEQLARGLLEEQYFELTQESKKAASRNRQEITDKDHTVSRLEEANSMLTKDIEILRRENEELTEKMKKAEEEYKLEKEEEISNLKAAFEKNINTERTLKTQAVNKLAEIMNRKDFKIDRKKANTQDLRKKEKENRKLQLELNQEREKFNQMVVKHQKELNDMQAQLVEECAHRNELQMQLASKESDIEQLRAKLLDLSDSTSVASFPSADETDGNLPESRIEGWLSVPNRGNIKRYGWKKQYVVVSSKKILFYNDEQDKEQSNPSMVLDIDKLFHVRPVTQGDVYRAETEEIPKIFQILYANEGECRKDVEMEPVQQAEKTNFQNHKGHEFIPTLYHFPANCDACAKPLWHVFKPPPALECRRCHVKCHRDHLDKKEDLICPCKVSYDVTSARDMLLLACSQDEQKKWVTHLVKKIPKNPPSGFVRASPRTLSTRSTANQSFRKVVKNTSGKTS

Chain of Protein kinase C theta type (Homo sapiens) (Q04759 whole entry, looked up): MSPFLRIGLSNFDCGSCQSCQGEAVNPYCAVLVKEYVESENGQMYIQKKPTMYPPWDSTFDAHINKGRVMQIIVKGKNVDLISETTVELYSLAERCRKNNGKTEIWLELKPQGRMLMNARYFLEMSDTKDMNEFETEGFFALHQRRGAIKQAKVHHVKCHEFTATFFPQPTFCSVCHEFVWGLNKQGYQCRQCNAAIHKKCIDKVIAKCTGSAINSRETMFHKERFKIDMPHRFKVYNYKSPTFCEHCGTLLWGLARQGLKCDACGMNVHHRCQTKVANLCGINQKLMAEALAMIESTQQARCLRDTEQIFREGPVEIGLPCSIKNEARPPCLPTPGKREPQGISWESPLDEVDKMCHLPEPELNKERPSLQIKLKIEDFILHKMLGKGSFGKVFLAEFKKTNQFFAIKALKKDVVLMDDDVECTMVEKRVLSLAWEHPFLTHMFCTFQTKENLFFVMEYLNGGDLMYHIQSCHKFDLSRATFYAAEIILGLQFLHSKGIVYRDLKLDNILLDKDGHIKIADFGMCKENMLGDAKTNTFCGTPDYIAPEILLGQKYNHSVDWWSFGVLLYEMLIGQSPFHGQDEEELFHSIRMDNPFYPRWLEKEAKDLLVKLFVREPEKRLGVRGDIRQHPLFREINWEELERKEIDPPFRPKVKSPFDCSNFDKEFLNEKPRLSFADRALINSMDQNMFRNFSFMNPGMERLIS
Chain of Protein kinase C beta type (Homo sapiens) (P05771 2-671 limits assumed): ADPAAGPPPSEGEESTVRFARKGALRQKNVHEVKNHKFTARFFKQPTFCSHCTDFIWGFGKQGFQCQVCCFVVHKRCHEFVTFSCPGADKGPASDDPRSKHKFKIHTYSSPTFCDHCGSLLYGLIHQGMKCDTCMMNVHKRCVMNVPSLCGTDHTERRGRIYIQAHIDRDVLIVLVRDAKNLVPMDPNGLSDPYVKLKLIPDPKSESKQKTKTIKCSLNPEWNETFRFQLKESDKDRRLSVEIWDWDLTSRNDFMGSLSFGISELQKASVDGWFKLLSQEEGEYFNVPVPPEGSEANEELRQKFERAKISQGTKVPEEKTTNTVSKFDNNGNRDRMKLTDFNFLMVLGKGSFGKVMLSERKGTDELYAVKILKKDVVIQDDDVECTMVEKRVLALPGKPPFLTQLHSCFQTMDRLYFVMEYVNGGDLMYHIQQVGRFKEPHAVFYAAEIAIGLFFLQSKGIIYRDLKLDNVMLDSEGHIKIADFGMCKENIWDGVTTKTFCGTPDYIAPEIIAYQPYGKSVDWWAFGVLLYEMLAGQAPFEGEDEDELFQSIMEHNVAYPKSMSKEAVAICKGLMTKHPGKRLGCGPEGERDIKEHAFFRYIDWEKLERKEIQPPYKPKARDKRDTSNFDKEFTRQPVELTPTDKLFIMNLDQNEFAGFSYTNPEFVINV

Regarding `COc1cc(N2CCN(C(C)C)CC2)ccc1Nc1nc(Nc2ccc(F)cc2C(N)=O)c2cc[nH]c2n1`, the inhibition (in general, the change of the read-out against control, counted positive when it falls) was 15.7% in test [1]; -0.5% in [2]; 0.42% in [3]; 2.56% in test [4]; 4.69% in test [5]; 1.59% in [6]. Also, the inhibition in test [7] worked out at 5.72%; in test [8], 61.7%; in [9], 84.3%; in test [10], 59.9%; in test [11] it was 83.9%; in [12] it was 38.8%. In addition, the inhibition is 79.8% in test [13]; 11.5% in test [14]; 55% in test [15]; 6% in [16]; 25.4% in test [17]; 5.37% in [18]. Besides, the values for the inhibition in test [19] and in test [20] were 5.35% and 1.79%, respectively.
